Assay results from PubChem BioAssay (NCATS).
Records with an inconclusive call do not appear. Calls of active or inactive are those of the source. Calls come from the whole dose curve; as a rule, active = well fitted curve in the direction sought with a large enough effect; inconclusive = small, poorly fitted or top-dose-only effect, or another doubt; inactive = no such curve, though single readings can be large; an effect the other way counts as inactive or inconclusive.

Columns and labels:
[1] = Quantitative High-Throughput drug screen in 47 multiple myeloma cell lines against the NCATS MIPE library collection: Delta47_JCRB cell viability assay (AID 1918925; note: nearly all actives have a fitted effect of over 45% in size)
Procedure, shortened: (§1)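 qHTS of the MIPE 4.0 collection: 500 myeloma cells/well, 48 h drug exposure at 37C in 5% CO2, then CellTiter-Glo for 5 min at room temperature before luminescence reading.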

[2] = Quantitative High-Throughput drug screen in 47 multiple myeloma cell lines against the NCATS MIPE library collection: AMO1_DSMZ cell viability assay (AID 1918927; note: nearly all actives have a fitted effect of over 30% in size)
Procedure, shortened: as §1

[3] = Quantitative High-Throughput drug screen in 47 multiple myeloma cell lines against the NCATS MIPE library collection: ARP1_JJKsccF8 cell viability assay (AID 1918928; note: nearly all actives have a fitted effect of over 40% in size)
Procedure, shortened: (§2)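 CellTiter-Glo luminescence after 48 h exposure gives viability, scaled between DMSO-only (100%) and media-only (0%) controls. Library compounds are pinned onto 500 myeloma cells per well, incubated at 37C with 5% CO2.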

[4] = Quantitative High-Throughput drug screen in 47 multiple myeloma cell lines against the NCATS MIPE library collection: ARD_JJKsccE7 cell viability assay (AID 1918929)
Procedure, shortened: as §1

[5] = Quantitative High-Throughput drug screen in 47 multiple myeloma cell lines against the NCATS MIPE library collection: Karpas620_DSMZ cell viability assay (AID 1918959); note: nearly all actives have a fitted effect of over 30% in size
Procedure, shortened: (§3)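 Relative luminescence from CellTiter-Glo served as the viability signal, referenced to DMSO-treated (100%) and cell-free medium (0%) controls. Treatment lasted 48 hours at 37C with 500 cells per well.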

[6] = Quantitative High-Throughput drug screen in 47 multiple myeloma cell lines against the NCATS MIPE library collection: KMM1_JCRB cell viability assay (AID 1918960); note: nearly all actives have a fitted effect of over 30% in size
Procedure, shortened: as §2

[7] = Quantitative High-Throughput drug screen in 47 multiple myeloma cell lines against the NCATS MIPE library collection: Karpas417_ECACC cell viability assay (AID 1918961); details: Karpas417 myeloma viability, CellTiter-Glo ATP luminescence, 48 h; viability (% of DMSO): at 45.8 µM (top of the series)
Procedure, shortened: as §3

[8] = Quantitative High-Throughput drug screen in 47 multiple myeloma cell lines against the NCATS MIPE library collection: KHM11_PLB cell viability assay (AID 1918962); note: nearly all actives have a fitted effect of over 35% in size
Procedure, shortened: as §3

[9] = Quantitative High-Throughput drug screen in 47 multiple myeloma cell lines against the NCATS MIPE library collection: JIM3_ECACC cell viability assay (AID 1918963; note: nearly all actives have a fitted effect of over 35% in size)
Procedure, shortened: as §3

[10] = Quantitative High-Throughput drug screen in 47 multiple myeloma cell lines against the NCATS MIPE library collection: JIM1_ECACC cell viability assay (AID 1918964)
Procedure, shortened: as §1

[11] = Quantitative High-Throughput drug screen in 47 multiple myeloma cell lines against the NCATS MIPE library collection: INA6_PLB cell viability assay (AID 1918965; note: nearly all actives have a fitted effect of over 55% in size)
Procedure, shortened: as §3

[12] = Quantitative High-Throughput drug screen in 47 multiple myeloma cell lines against the NCATS MIPE library collection: H1112_PLB cell viability assay (AID 1918967; note: nearly all actives have a fitted effect of over 30% in size)
Procedure, shortened: as §1

[13] = Quantitative High-Throughput drug screen in 47 multiple myeloma cell lines against the NCATS MIPE library collection: Karpas25_ECACC cell viability assay (AID 1918968; note: nearly all actives have a fitted effect of over 35% in size)
Procedure, shortened: as §1

[14] = Quantitative High-Throughput drug screen in 47 multiple myeloma cell lines against the NCATS MIPE library collection: KMS27_JCRB cell viability assay (AID 1918970); details: KMS27 myeloma cells, CellTiter-Glo ATP viability, 48 h; viability (% of DMSO): at 45.8 µM (top of the series); note: nearly all actives have a fitted effect of over 30% in size
Procedure, shortened: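 Myeloma cells (500 per well) were exposed to MIPE 4.0 compounds for 48 h at 37 °C, 5% CO2; viability was read as ATP luminescence with CellTiter-Glo, normalized to DMSO-only (100%) and media-only (0%) wells.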

[15] = Quantitative High-Throughput drug screen in 47 multiple myeloma cell lines against the NCATS MIPE library collection: EJM_DSMZ cell viability assay (AID 1918926; note: nearly all actives have a fitted effect of over 30% in size)
Procedure, shortened: as §1

[16] = Quantitative High-Throughput drug screen in 47 multiple myeloma cell lines against the NCATS MIPE library collection: JJN3_DSMZ cell viability assay (AID 1918966; note: nearly all actives have a fitted effect of over 50% in size)
Procedure, shortened: as §1

Measured: Potency
Potency is the fitted concentration of half-maximal effect.

O=S(=O)(NCCNCC=Cc1ccc(Br)cc1)c1cccc2cnccc12
active: [1] 14.8 µM | [2] 16.6 µM | [3] 16.6 µM | [4] 10.5 µM | [5] 20.9 µM | [6] 14.8 µM | [7] 1.32 µM | [8] 9.35 µM | [9] 16.6 µM | [10] 4.18 µM | [11] 7.43 µM | [12] 14.8 µM | [13] 9.35 µM | [14] 13.2 µM

C[C@]12CCC3=C4CCC(=O)C=C4CC[C@@H]3[C@H]1CC[C@@]2(O)CC#N
inactive: [1] | [15] | [3] | [8] | [9] | [12] | [14]

COc1c(C)cnc(Cn2cnc3c(Cl)nc(N)nc32)c1C
active: [1] 0.264 µM | [2] 0.0833 µM | [3] 0.118 µM | [4] 0.0418 µM | [5] 0.209 µM | [6] 0.059 µM | [7] 0.0235 µM | [8] 0.105 µM | [9] 0.148 µM | [11] 0.148 µM | [16] 0.166 µM | [12] 0.132 µM | [13] 0.209 µM

OC(c1cc(C(F)(F)F)nc2c(C(F)(F)F)cccc12)C1CCCCN1 (centres undefined)
active: [1] 26.4 µM | [15] 18.7 µM | [2] 18.7 µM | [6] 20.9 µM | [9] 18.7 µM | [10] 16.6 µM | [11] 23.5 µM | [12] 20.9 µM | [13] 16.6 µM

C=C[C@@H]1CN2CCC1C[C@@H]2C(O)c1ccnc2ccc(OC)cc12 (some centres undefined)
active: [3] 1.87 µM | [16] 16.6 µM | [13] 1.66 µM
inactive: [1] | [2] | [5] | [6] | [9] | [10] | [12]

OC[C@H]1O[C@@H](Oc2ccc(O)cc2)[C@H](O)[C@@H](O)[C@H]1O
active: [9] 10.5 µM
inactive: [1] | [15] | [5] | [6] | [8] | [13]

CCOC(=O)N1CCN([N+]([O-])=NOc2cc(ON=[N+]([O-])N3CCN(C(=O)OCC)CC3)c([N+](=O)[O-])cc2[N+](=O)[O-])CC1
active: [1] 4.69 µM | [15] 2.64 µM | [9] 9.35 µM | [11] 2.35 µM | [16] 2.96 µM | [12] 5.9 µM | [13] 2.64 µM
inactive: [2] | [10]
